Test results from PubChem BioAssay AID489043 (National Center for Advancing Translational Sciences (NCATS), 2010).
Results filed as inconclusive are left out. Unmarked numbers belong to inactive results. Calls of active or inactive are those of the source. Calls follow the shape of the dose curve; as a rule, active = well fitted activation curve with a large enough effect; inconclusive = small, poorly fitted or top-dose-only effect; inactive = flat fitted curve, though single readings scatter.

molecular target: Relaxin receptor 2 (Homo sapiens) (UniProt Q8WXD0); test: qHTS Assay for Agonists of the Relaxin Receptor RXFP1: RXFP2 Hit Validation; settings: HEK293 RXFP2 cAMP TR-FRET, 30 min; series mostly up to 115 µM; activation: at the top concentration; also: nearly all actives have a fitted effect of over 65% in size
Method in brief: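 TR-FRET cAMP read-out in lysed HEK293 RXFP2 cells, normalized to buffer (basal) and 29 nM porcine relaxin (100%). Compounds 30 min, 37C, with Ro 20174 present. EC50 via standard Hill equation.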
Potency is read from the fitted curve at half-maximal effect.

Relaxin receptor 2 (Homo sapiens), sequence (Q8WXD0 whole entry, looked up): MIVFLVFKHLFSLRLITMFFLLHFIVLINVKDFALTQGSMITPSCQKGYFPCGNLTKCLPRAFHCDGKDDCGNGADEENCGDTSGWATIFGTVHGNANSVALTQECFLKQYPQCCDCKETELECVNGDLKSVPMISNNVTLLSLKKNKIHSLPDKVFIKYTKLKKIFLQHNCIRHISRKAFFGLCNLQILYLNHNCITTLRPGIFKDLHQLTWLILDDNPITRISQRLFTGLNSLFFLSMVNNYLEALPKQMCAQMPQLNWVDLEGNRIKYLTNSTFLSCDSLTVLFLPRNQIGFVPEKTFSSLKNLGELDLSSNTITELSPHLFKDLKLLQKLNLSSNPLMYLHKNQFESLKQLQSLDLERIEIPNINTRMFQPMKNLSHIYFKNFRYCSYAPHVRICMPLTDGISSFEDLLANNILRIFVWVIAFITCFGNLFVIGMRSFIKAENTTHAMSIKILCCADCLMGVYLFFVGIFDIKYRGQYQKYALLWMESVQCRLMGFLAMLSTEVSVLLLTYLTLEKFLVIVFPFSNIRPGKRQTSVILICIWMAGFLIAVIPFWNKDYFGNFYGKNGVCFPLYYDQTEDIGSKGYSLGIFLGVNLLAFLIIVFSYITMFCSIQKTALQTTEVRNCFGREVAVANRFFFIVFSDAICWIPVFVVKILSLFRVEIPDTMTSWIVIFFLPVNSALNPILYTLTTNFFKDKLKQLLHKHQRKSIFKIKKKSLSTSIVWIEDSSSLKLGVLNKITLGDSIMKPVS

| SMILES | Potency | activation |
| --- | --- | --- |
| Cc1ccc(-n2nnc3c(=O)n(CC(=O)NCC4CCCO4)cnc32)cc1 (stereo unspecified) | 30.9 µM (active) | – |
| Cc1ccc(C(=O)Nc2cccc(C(F)(F)F)c2)cc1NC(=O)c1cnnc2ccccc12 | – | 5.25% |
| O=C1CN(c2nc3ccccc3n3cnnc23)CC(=O)N1CCc1ccccc1 | – | 9.22% [at 44.7 µM] |
| COc1ccc(S(=O)(=O)N2CCOCC2)cc1NC(=O)CSc1ncnc2ccccc12 | 24.5 µM (active) | – |
| COc1ccccc1CNS(=O)(=O)c1cc(CN2C(=O)c3cccnc3C2=O)ccc1OC | 30.9 µM (active) | – |
| O=C(O)CCSc1ccc2ccccc2n1 | 19.4 µM (active) | – |
| CCc1ccc2n(-c3ccc(OC)cc3)c([S-])c(C(=O)Nc3cc(C)cc(C)c3)[n+]2c1 | 30.8 µM (active) | – |
| O=C(Nc1ccccc1)c1ccccc1NC(=O)C1CCCCC1 | – | 5.98% [at 125 µM] |
| O=C(Nc1ccc(Cl)cc1)Nc1ccccc1Sc1ncc([N+](=O)[O-])s1 | – | 9.11% |
| CN(C)c1ccc(C(=S)N2CCN(S(=O)(=O)c3ccccc3)CC2)cc1 | – | 7.33% |
| O=C(O)CNC(=O)c1ccccc1NC(=O)c1ccco1 | – | 8.14% [at 125 µM] |
| Cc1ccccc1OCC(=O)Nc1sc(C(=O)Nc2cccc(C)c2C)c(C)c1C#N | 6.9 µM (active) | – |
| O=C(O)c1ccc(N=C2NC(=O)C(CO)(CO)S2)cc1 | – | 2.73% [at 44.7 µM] |
| CN(C)c1ccc(NC(=O)C2C3C=CC(C3)C2C(=O)O)cc1 (stereo unspecified) | – | -6.82% |
| Cc1ccccc1NC(=O)c1ccccc1NC(=O)c1ccco1 | – | -2.61% [at 125 µM] |
| CCN(CC)S(=O)(=O)c1cccc(N=Nc2c(O)c3ccccc3oc2=O)c1 | 34.6 µM (active) | – |

| SMILES | Potency | activation |
| --- | --- | --- |
| C=CCOc1c(Cl)cc(CNc2ccc(N(C)C)cc2)cc1OC | – | 6.02% |
| COc1ccc(C(=O)Nc2ccc(S(=O)(=O)Nc3onc(C)c3C)cc2)c(OC)c1 | 9.43 µM (active) | – |
| Cc1ccnc(NS(=O)(=O)c2ccc(N3C(=O)c4ccccc4C3=O)cc2)n1 | 18.8 µM (active) | – |
| CCN(CC)c1ccc(S(=O)(=O)N2CCOCC2)cc1NC(=O)CSc1nncn1C | 12.3 µM (active) | – |
| CCOc1ccc2cc(C#N)c(SCC(=O)NC(C)CC)nc2c1 (stereo unspecified) | 6.15 µM (active) | – |
| O=C(Nc1ccccc1C(=O)N1CCNCC1)c1ccco1 | – | -3.31% [at 125 µM] |
| CCc1ccc(-c2nc3ccc(Br)cc3c(C(=O)O)c2C)s1 | 4.35 µM (active) | – |
| NC(=S)c1cc2ccc(O)cc2oc1=O | 4.88 µM (active) | – |
| Cc1cccc(NC(=O)c2ccccc2NC(=O)C2CCCCC2)c1C | – | 4.02% [at 125 µM] |
| COc1ccc(/C=C2/SC(=O)N(CC(=O)Nc3cc(C)on3)C2=O)cc1OC | – | -62% |
| Cn1c2ccccc2c2nnc(SCC(=O)Nc3cccc(C(=O)O)c3)nc21 | 30.9 µM (active) | – |
| COc1ccc(OC)c(CNC(=O)C2CCN(C(=O)N(C)C)CC2)c1 | – | -3.03% |
| c1ccc(COn2nnc3ccccc32)c(COn2nnc3ccccc32)c1 | – | 1.12% [at 44.7 µM] |
| CC[N+](CC)(CCCCS(=O)(=O)[O-])CCNP1(=O)C=C(c2ccccc2)OC(c2ccccc2)=C1 | 34.6 µM (active) | – |
| O=C(Nc1ccccc1C(=O)Nc1ccc(F)cc1)c1ccco1 | – | 3.88% [at 125 µM] |
